Bioassay records as filed in PubChem BioAssay.
Many of the other results were omitted from the sample, so hits are more common in it than they were.
Pf apPOL block: Pf-apPOL DNA polymerase inhibition; AID 1794808; Recombinant Pf-apPOL, molecular beacon fluorescence, 1.5 h; 0.25% of 210,000 active; inhibition, % at 10 µM
mHTT CaM bind: mHTT-calmodulin interaction abrogation. P42858. AlphaScreen His-mHTT/GST-CaM binding, luminescence. inhibition, % at 15 µM. 3.6% of 190,000 active. AID 1671202;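 also: 0% = both proteins with DMSO and 100% = one protein alone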
Numbers without * were called inactive; nt = not tested or not shown; + = active, no number. Rule as the data show it: active = inhibition above about 50%; inactive = the rest.

SMILES | Pf apPOL block | mHTT CaM bind
Cc1ccc(-n2nc(C)c3c2OC(N)=C(C#N)C3c2ccccc2[N+](=O)[O-])cc1 (stereo not given) | -3 | 9
COc1cc2c(cc1OC)C(COc1cccc(C(F)(F)F)c1)N(C(=O)C1CC1)CC2 (stereo not given) | -6 | 95*
Cc1c(NC(=O)c2cccnc2Cl)cccc1-c1nc2ncccc2o1 | 16 | 2
O=[N+]([O-])c1ccccc1C1CC(c2ccccc2)=NN1 (stereo not given) | 7 | 61*
C=CCNC(=O)c1ccc(-n2nc(C)cc2C)nc1 | -1 | -6
O=C1CC(c2ccccc2)CC2=C1C(c1cccc(F)c1)Nc1ccccc1N2 (stereo not given) | -5 | 9
O=C(NCc1ccccc1)C1CCCN(c2ncccc2-c2noc(C3CCC3)n2)C1 (stereo not given) | -6 | 6
COc1ccc(-c2cc(COC(=O)c3cc(Cl)ccc3OC)no2)cc1OC | 0 | 10
N#CC1=C(N)C(C#N)(C#N)C(c2cccc([N+](=O)[O-])c2)C2CCCC=C12 (stereo not given) | 7 | 53*
CC1CCN(C(=O)c2ccc(CN3C(=O)C4CCCN4C(=O)c4ccccc43)cc2)CC1 (stereo not given) | 2 | -1
O=c1c2c(-c3ccc(F)cc3)csc2ncn1-n1cccc1 | -4 | 2
O=C(Nc1ccc(-c2noc(-c3ccc(F)cc3)n2)cc1)c1ccco1 | -12 | 6
CCc1ccc(CNC(=O)C(=O)Nc2ccccc2F)cc1 | 70* | -4
CSc1nnc(-c2nn(C)c3c2CN(C(=O)C2CCC2)CC3)n1C | -3 | 2
O=C(Nc1cccc2cccnc12)c1ccccc1O | 1 | -34
O=C1OC(c2ccccc2)=N/C1=C/c1cccc(I)c1 | 1 | 0
COc1ccc(NCc2ccc(C)cc2C)cc1OC | 1 | 83*
CC(C)CC(=O)NC(c1cccs1)c1ccc2cccnc2c1O (stereo not given) | -1 | 100*
Cc1ccc(-n2[nH]c(=O)c(C=c3c(C)c(C#N)c4nc5ccccc5n4c3=O)c2O)cc1C | -5 | 46
CCC(=O)Nc1ccc(C2(C(=O)N3CCOCC3)CCCCC2)cc1 | -3 | -2
CCCCN1C(=O)C(C)(C(=O)NCc2cccc(C)c2)Oc2cccnc21 (stereo not given) | -7 | -3
Cn1c(=O)n(C2CCN(Cc3ccccc3C#N)CC2)c2ncncc21 | -7 | -4
CC(=O)N1CCc2[nH]c3ccc(C(=O)N4CCN(Cc5ccc(C)cc5)CC4)cc3c2C1 | -3 | 78*
COc1ccc(/C=C2\SC(=O)N(CNc3ccc(C)c(C)c3)C2=O)cc1 | -2 | 15
COc1ccccc1C1CC(c2ccc(F)cc2)=NN1C(=O)CN1CCCCC1 (stereo not given) | 0 | 100*
SMILES | Pf apPOL block | mHTT CaM bind
Cc1cccc(OCc2noc(-c3ccccc3C)n2)c1 | 5 | -55
Cc1noc(C)c1S(=O)(=O)N1CCCC2(C1)Nc1ccccc1NC2=NC(C)(C)C (stereo not given) | -5 | 35
CCCNC(=O)c1ccc(-c2ccnc(N3CCCCC3)n2)cc1 | -6 | -9
Cc1nn(C)c(C)c1CNC(=O)C1CCN(c2cnn(Cc3ccccc3)c(=O)c2)CC1 | -8 | 1
Cc1cccc(C(=O)N2CCCC(C(=O)Nc3ccc(F)cc3)C2)c1 (stereo not given) | -12 | 30
O=S(=O)(C1CC1)N1CCCC2(C1)Nc1ccccc1NC2=NCc1ccccc1 (stereo not given) | -5 | 62*
CCN(CC)S(=O)(=O)c1ccc2[nH]cc(C(=O)NCc3ccc(F)cc3)c(=O)c2c1 | -7 | 4
O=C(Cc1cccs1)N1CCCCC1c1nc(C2CC2)no1 (stereo not given) | -2 | 2
CC1CCCCN1S(=O)(=O)c1ccc(C(=O)Nc2nc(-c3ccccn3)cs2)cc1 (stereo not given) | -9 | 100*
Cc1cccc(-c2nc(C3CCN(S(=O)(=O)c4ccc(F)cc4)CC3)no2)c1 | -4 | -3
CCCCC(=O)N1CCc2c(c(C(=O)NCc3ccc(F)cc3)nn2C)C1 | -9 | 47
CC(C)NC(=O)c1cc(N(C)C)nc2c(Cl)cccc12 | -3 | -6
CC(Nc1cc(N2CCN(C(=O)c3cccs3)CC2)ccc1[N+](=O)[O-])c1ccccc1 (stereo not given) | 3 | 35
COc1cc(/C=C2/C=C(c3ccccc3)OC2=O)cc(OC)c1OC | -8 | 20
O=C1CC(c2ccc3c(c2)OCO3)CC2=C1C(c1ccc(C(F)(F)F)cc1)Nc1ccccc1N2 (stereo not given) | 2 | 62*
COc1cc(O)c(C(CCN2CCCC(C)C2)c2ccc(N(C)C)cc2)c(OC)c1 (stereo not given) | 7 | 55*
COc1ccc([C@H]2C[C@@H](n3cc(-c4ccc(F)cc4)nn3)[C@H](O)CN2Cc2cccs2)cc1 | 2 | -1
COc1ccc(/C=C2\SC(=O)N(CN3CCCCC3)C2=O)c(OC)c1 | -9 | 6
COc1ccccc1C1=NN(C(=O)CN2CCCCC2)C(c2cc(C)ccc2C)C1 (stereo not given) | -7 | 100*
O=C(Cc1ccc(NC(=O)C2CCCC2)cc1)NCC(F)(F)F | -5 | -12
COc1ccccc1C(=O)N1CCN(c2cc(-c3cccnc3)[nH]n2)CC1 | -7 | -3
Cc1ccc2[nH]c3c(c2c1)CC(NC(=O)Cc1ccccc1C)CC3 (stereo not given) | 3 | 42
COCCn1cc2c3c(cccc31)CN(C(=O)Cc1ccccc1C)CC2 | -2 | 63*
O=[N+]([O-])c1ccc(O)c(C2=NNC(c3ccc(Cl)cc3)C2)c1 (stereo not given) | -1 | 55*
CN(C)c1ccc(C(=O)Nc2cc(-c3ccccn3)no2)cc1 | -14 | -5
SMILES | Pf apPOL block | mHTT CaM bind
COc1ccccc1NC(=O)C1CCCN(c2cnn(C)c(=O)c2)C1 (stereo not given) | 0 | 2
Cc1ccc(CNC(=O)c2ccc3ncnc(N4CCCC4)c3c2)o1 | 6 | 17
OCCCc1nc2n(n1)C(c1cccc(Cl)c1)C=C(c1ccc(F)cc1)N2 (stereo not given) | -6 | 41
COc1ccc(NC(=O)Cn2ccc3c(=O)[nH]ccc32)cc1 | 53* | 18
CN(C)Cc1c(O)ccc2c(=O)c(Oc3ccc4ccccc4c3)c(C(F)(F)F)oc12 | -1 | 76*
CCC(=O)N1CCc2c(c(C(=O)NCc3ccc4c(c3)OCO4)nn2C)C1 | -5 | 30
COc1ccc(NC(=O)C(N)Cc2c[nH]c3ccccc23)cc1 (stereo not given) | -18 | 46
CC1=NN(C(=O)c2cccc([N+](=O)[O-])c2)C(O)(c2ccc(Br)cc2)C1 (stereo not given) | -4 | 66*
Cc1cc2nc(C(=O)Nc3cc(F)cc(F)c3)cc(C)n2n1 | -5 | -2
Cc1ccc(S(=O)(=O)N2CCN(c3ccccc3F)CC2)cc1[N+](=O)[O-] | -2 | 3
Cc1ccc(-c2noc(CN3C(=O)COc4ccccc43)n2)cc1 | 2 | -20
O=C(Nc1ccc(F)cc1)Nc1nnc(COc2ccc([N+](=O)[O-])cc2)s1 | -2 | -4
Cc1c(C(=O)c2ccccc2)n(C)c2ccccc12 | -6 | -94
COc1ccc(OC)c(Nc2ccc([N+](=O)[O-])cc2[N+](=O)[O-])c1 | nt | 0
O=C(O)c1cccc(N=Cc2cccc([N+](=O)[O-])c2O)c1 | 83* | -3
Nc1nonc1/C(=N\O)N1CCN(c2ccc(Cl)cc2[N+](=O)[O-])CC1 | -8 | +
O=[N+]([O-])c1ccc(O)c(C=Nc2ccc(Nc3ccccc3)cc2)c1 | -3 | 19
Cc1[nH]c2ccccc2c1SCCNC(=O)COc1ccc(Cl)cc1 | -9 | 84*
